Measurements as given in PubChem BioAssay (Tox21).
Results filed as inconclusive are left out. Entries that show only a call come without a potency. Calls of active or inactive are those of the source. Calls come from the whole dose curve; as a rule, active = well fitted cell-killing curve with a large enough effect in the repeat runs; inconclusive = weak or mixed curves, or effect the other way; inactive = flat fitted curve, though single readings scatter.

Assay: qHTS assay to identify small molecule antagonists of the androgen receptor (AR) signaling pathway using the MDA cell line - cell viability counter screen (AID 743041; note: nearly all actives have a fitted effect of over 45% in size)
Settings: MDA-kb2 viability, CellTiter-Fluor, 16 h, cells co-treated with R1881 androgen agonist; series mostly up to 70.3 µM
Source text: National Center for Advancing Translational Sciences [NCATS]
NIH Chemical Genomics Center [NCGC]
U.S. Environmental Protection Agency [EPA]
National Institutes of Environmental Health Sciences [NIEHS]
National Toxicology Program [NTP]
U.S. Food and Drug Administration [FDA]
Androgen receptor (AR), a nuclear hormone receptor, plays a critical role in AR-dependent prostate cancer and other androgen related diseases. Endocrine disrupting chemicals (EDCs) and their interactions with steroid hormone receptors like AR may cause disruption of normal endocrine function as well as interfere with metabolic homeostasis, reproduction, developmental and behavioral functions. To identify the compounds that inhibit AR signaling, MDA-kb2 AR-luc cell line (from ATCC, deposited by Wilson et al.) was used to screen the Tox21 10K compound library. MDA-kb2 AR-luc cell line is human breast carcinoma cell line that was stably transfected with a luciferase reporter gene under control of the MMTV promoter containing response elements for both androgen receptor (AR) and glucocorticoid receptor (GR). The cytotoxicity of the Tox21 compound library against the MDA-kb2 AR-luc cell line was tested in parallel by measuring the cell viability using CellTiter-Fluor assay (Promega, Madison, WI) in the same wells.
Tox21 Assay Protocol Summary:
MDA-kb2 AR-luc cells were dispensed at 3,000 cells/4 uL/well of culture medium into white wall/solid-bottom 1536-well plates using a Multidrop Combi (ThermoFisher Scientific, Waltham, MA) dispenser. After the assay plates were incubated at a 37C and 0% CO2 for 5 hr, 23 nL of compounds dissolved in DMSO, positive controls or DMSO only was transferred to the assay plate by a Pintool station (Kalypsys, San Diego, CA), followed by addition of 1 uL of agonist (R1881) in culture medium using a Bioraptr Flying Reagent Dispenser (FRD) workstation (Beckman Coulter, Indianapolis, IN, USA). The plates were incubated at a 37C and 0% CO2 for 16 h. After 15.5 h incubation, 1uL of CellTiter-Fluor reagent (Promega) was added using a Bioraptr FRD to each plate for measuring cytotoxicity. The fluorescence intensity was quantified on a ViewLux plate reader (PerkinElmer, Shelton, CT) following 30 min incubation at 37C and 0% CO2.
Potency is the fitted concentration of half-maximal effect.

Row | SMILES | Potency
1 | [Cl][In]([Cl])[Cl] | inactive
2 | O=C(O[C@@H]1Cc2c(O)cc(O)cc2O[C@@H]1c1cc(O)c(O)c(O)c1)c1cc(O)c(O)c(O)c1 | inactive
3 | CCOc1ccc2c(c1)C(C)=CC(C)(C)N2 | inactive
4 | BrC1CCC(Br)C(Br)CCC(Br)C(Br)CCC1Br (stereo not given) | inactive
5 | Nc1nc(=S)c2[nH]cnc2[nH]1 | inactive
6 | CC(C)(O)CCC(C)(C)O | inactive
7 | OCC(CO)N[C@H]1C[C@](O)(CO)[C@@H](O)[C@H](O)[C@H]1O | inactive
8 | NNCCc1ccccc1 | inactive
9 | Nc1ccc2cc3ccccc3cc2c1 | inactive
10 | c1ccc2n[nH]nc2c1 | inactive
11 | CC1COC(=O)O1 (stereo not given) | inactive
12 | OCCOCCN1CCN(C(c2ccccc2)c2ccc(Cl)cc2)CC1 (stereo not given) | inactive
13 | OCCN1CCNCC1 | inactive
14 | CCN(CC)CCOc1ccc(/C(=C(\Cl)c2ccccc2)c2ccccc2)cc1 | inactive
15 | O=C(Oc1ccccc1)c1ccccc1O | inactive
16 | COC(=O)[C@H]1[C@H]2C[C@@H]3c4[nH]c5cc(OC)ccc5c4CCN3C[C@H]2C[C@@H](OC(=O)c2cc(OC)c(OC)c(OC)c2)[C@@H]1OC | inactive
17 | C1COC(NC(C2CC2)C2CC2)=N1 | inactive
18 | C/C=C/c1ccc(OCC)c(O)c1 | inactive
19 | CC1COc2c(N3CCN(C)CC3)c(F)cc3c(=O)c(C(=O)O)cn1c23 (stereo not given) | inactive
20 | Cc1ccc(-c2cc(C(F)(F)F)nn2-c2ccc(S(N)(=O)=O)cc2)cc1 | inactive

Row | SMILES | Potency
21 | CC(=O)N[C@@H](CS)C(=O)O | inactive
22 | O=Nc1ccc(Nc2ccccc2)cc1 | 61.4 µM (active)
23 | NC(Cc1ccc(Cl)cc1)C(=O)O (stereo not given) | inactive
24 | O=C1CC2(CCCC2)CC(=O)N1CCCCN1CCN(c2ncccn2)CC1 | inactive
25 | Cc1cccc(O)c1C | inactive
26 | Clc1ccc2c(c1)C(N1CCNCC1)=Nc1ccccc1O2 | inactive
27 | O=C(O)c1cc(Cl)cc(Cl)c1 | inactive
28 | CCCOC(=O)c1cc(O)c(O)c(O)c1 | inactive
29 | CCC(CO)(CO)COCC(CC)(CO)CO | inactive
30 | Nc1cc(S(=O)(=O)O)cc2cc(S(=O)(=O)O)cc(O)c12 | inactive
31 | CCC[C@H](N[C@@H](C)C(=O)N1[C@H](C(=O)O)C[C@@H]2CCCC[C@@H]21)C(=O)OCC | inactive
32 | CC(C)(C)NCC(O)c1cc(O)cc(O)c1 (stereo not given) | inactive
33 | CC(=O)O[C@]1(C(C)=O)CC[C@H]2[C@@H]3C[C@H](C)C4=CC(=O)CC[C@]4(C)[C@H]3CC[C@@]21C | inactive
34 | COc1cc(C(=S)N2CCOCC2)ccc1O | inactive
35 | CC(=O)OCCOCCOCCOC(C)=O | inactive
36 | Cc1ccnc2c1NC(=O)c1cccnc1N2C1CC1 | inactive
37 | COC(=O)/C=C/c1ccccc1 | inactive
38 | NC(=Nc1ccccc1)Nc1ccccc1 | inactive
39 | CO[Si](OC)(OC)c1ccccc1 | inactive
40 | O=C(OCc1ccccc1)c1ccc(O)cc1 | inactive
